# According to PubChem BioAssay (NCI):
# The panel holds about 83,000 compounds, 20% with a hit somewhere; the sample as a whole holds those more often.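 In brief: 96-well plates, 48 h treatment, single concentration, percent growth endpoint.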 The source made the active and inactive calls. How the source made its calls: active means growth percent below 10; inactive means the rest.
# Tested on: MDA-MB-468 breast
# Assay: NCI-60 one-dose screen, 48 h (100 = growth as untreated, 0 = no growth, -100 = all killed)
# Conditions: 10 µM unless noted
row,Compound,growth
1,O=C(/C=C/C12c3ccccc3C(c3ccccc31)C1C(=O)NC(=O)C12)c1ccc(F)cc1 (stereo not given),-25% (active)
2,CCOC(=O)/C(=C\c1ccccc1Cl)P(=O)(OCC)OCC,43.5% (inactive)
3,COc1ccc(NC(=O)Nc2ccc3c(ccn3C(=O)c3cccc(F)c3)c2)cc1,86.6% (inactive)
4,Nc1nc(Nc2ccc(OCc3cccc(F)c3)cc2)c2c(n1)[nH]c1ccc(O)cc12,-17.2% (active)
5,CC/C(=C/c1cc(OC)ccc1O)c1ccc2cc(OC)ccc2[o+]1,45.8% (inactive)
6,O=C1C=CC2(O)OC(c3ccccc3)CC(=O)C2=C1O (stereo not given),70.7% (inactive)
7,CC1C2CCC(C2)C1COCCOCCO (stereo not given),102% (inactive)
8,CCCCCCCCCCCC1=NC(C)(C)CN1CC(C)O (stereo not given),10% (inactive)
9,C=C[C@@H]1C[C@@H]2Cc3ccccc3N1O2,97.8% (inactive)
10,COc1cc(C2CC(c3cccc(Nc4ccncc4)c3)=NN2c2cc(Cl)cc(Cl)c2)cc(OC)c1OC (stereo not given),-11.9% (active)
11,COc1ccc(Cn2cc(C(=O)Nc3cccnc3Nc3ccccc3)nn2)cc1,92.9% (inactive)
12,COc1cc(/C=N/NC(=O)c2cnn3c2NC(c2ccccc2)C3)cc(OC)c1OC (stereo not given),62.8% (inactive)
13,Nc1ncc(-c2ccc3ncnc(Nc4ccc(F)c(Cl)c4)c3c2)cn1,-22.3% (active)
14,O=C1CCCN1C(O)CCN(Cc1ccccc1)Cc1ccc(Cl)cc1 (stereo not given),113% (inactive)
15,COc1cc2cc(Oc3ccc(NC(=O)Nc4ccc(F)c(C(F)(F)F)c4)cc3)c(C)nc2cc1OCCN1CCOCC1,-15.6% (active)
